40 compounds from PubChem BioAssay (Tox21) can be followed below.

Records with an inconclusive call do not appear. Entries that show only a call come without a potency. Calls of active or inactive are those of the source. Calls follow the shape of the dose curve; as a rule, active = well fitted activation curve with a large enough effect in the repeat runs; inconclusive = weak or mixed curves; inactive = flat fitted curve, though single readings scatter.

A short description of this experiment: A CellTox Green Cytotoxicity Assay to monitor cytotoxicity in HEK293 cells - 16 hour (AID 1224888). Also: nearly all actives have a fitted effect of over 35% in size. The following applies: CellTox Green fluorescence; series mostly up to 76.8 µM. The text has this:
National Center for Advancing Translational Sciences [NCATS]
NIH Chemical Genomics Center [NCGC]
U.S. Environmental Protection Agency [EPA]
National Institutes of Environmental Health Sciences [NIEHS]
National Toxicology Program [NTP]
Cell-based models are critical for drug discovery. Determining the natural cytotoxic effects resulting from test compounds is an essential research activity. A CellTox Green Cytotoxicity Assay to monitor cytotoxicity in real time of continues cell culture during 40 hours of the compound treatment was used to screen Tox21 10K library compounds in Hek293 cells. CellTox Green Cytotoxicity Assay is a nonlytic, homogeneous, biofluorescent method to measure cytotoxicity in cell culture after experimental manipulation. The assay system uses a proprietary asymmetric cyanine dye that is excluded from viable cells but preferentially stains the dead cell's DNA. […] Viable cells produce no appreciable increases in fluorescence. Therefore, the fluorescence signal produced by the binding interaction with dead cell DNA is proportional to cytotoxicity.
The mixture of Hek293 cell suspension and reagents were dispensed at 600cells/6 ul/well in 1536-well tissue culture treated black solid bottom plates using a Multidrop dispenser. After the assay plates were incubated at a 37 C/5% CO2 incubator for 5 hours, 23 nL of compounds dissolved in DMSO, positive and negative controls was transferred to the assay plate by a pintool work station. The plates were incubated at 37 C for 40 hours. The fluorescence intensity were measured at 0h, 8h, 16h, 24h, 32h and 40h time points using ViewLux plate reader during compound treatment.
On to `O=C(O)c1ccccc1-c1ccc(C(F)(F)F)cc1`, for which the Potency result was “inactive”.

On to `C=CCOCC(O)CS(=O)(=O)O` (stereo not given), for which the Potency entry was “inactive”.

For `CCCC(C)C(=O)O` (stereo not given), the Potency result is “inactive”. The result for `CC(C)=CCC/C(C)=C/C(=O)O` reads “inactive”; that for `COc1cc(C(=O)N2CCOCC2)cc(OC)c1OC`, “inactive”.

With `COC(=O)CCCCCCCCC(=O)OC`, the Potency result is “inactive”. The result for `COc1cccc(Br)c1` reads “inactive”; that for `CC(C)CCCC(C)NCCC(C)C` (stereo not given), “inactive”; that for `O=C(O)c1ccccc1S`, “inactive”. Regarding `NC(=O)c1c(Cl)cccc1Cl`, the Potency entry was “inactive”. The result for `Fc1ccccc1-c1ccccc1` reads “inactive”; that for `C=CCSCC1Nc2cc(Cl)c(S(N)(=O)=O)cc2S(=O)(=O)N1` (stereo not given), “inactive”. `COCCOC(=O)CC#N`: the Potency result was “inactive”.

Consider `COCc1ccc(COC)cc1`, for which the Potency result is “inactive”. On to `NC(=O)c1ncn([C@@H]2O[C@H](CO)[C@@H](O)[C@H]2O)c1N`, for which the Potency result is “inactive”. Take `CC/C=C\CCCCO`: the Potency result is “inactive”. With `CCCCCCOC(=O)CC(CC(=O)OCCCCCC)(OC(=O)CCC)C(=O)OCCCCCC` the entry was “inactive”. In the case of `CC(C)c1ccc2oc3nc(N)c(C(=O)O)cc3c(=O)c2c1`, the Potency entry was “inactive”. In the case of `CCCCc1ccc2cccc(S(=O)(=O)O)c2c1`, the Potency entry was “inactive”. With `CC(C)c1cccc(O)c1` the entry was “inactive”; with `CN(C)CCOC(c1ccc(Cl)cc1)c1ccccn1` (stereo not given), “inactive”; with `CCC(=O)Nc1cccc(N)c1`, “inactive”. With `OC[C@H]1O[C@@H]2O[C@H]3[C@H](O)[C@@H](O)[C@@H](O[C@H]4[C@H](O)[C@@H](O)[C@@H](O[C@H]5[C@H](O)[C@@H](O)[C@@H](O[C@H]6[C@H](O)[C@@H](O)[C@@H](O[C@H]7[C@H](O)[C@@H](O)[C@@H](O[C@H]8[C@H](O)[C@@H](O)[C@@H](O[C@H]9[C@H](O)[C@@H](O)[C@@H](O[C@H]1[C@H](O)[C@H]2O)O[C@@H]9CO)O[C@@H]8CO)O[C@@H]7CO)O[C@@H]6CO)O[C@@H]5CO)O[C@@H]4CO)O[C@@H]3CO` the entry was “inactive”; with `OC1OC[C@@H](O)[C@H](O)[C@H]1O` (stereo not given in full), “inactive”; with `N[C@@H](CS)C(=O)O`, “inactive”.

Take `CCCCCCCCCCC1CO1` (stereo not given): the Potency result is “inactive”. With `C=C(C)[C@H]1CC=C(C)CC1` the entry was “inactive”; with `CC(=O)O[C@H](CC(=O)[O-])C[N+](C)(C)C`, “inactive”; with `CCCCC=O`, “inactive”.

Consider `CC(C)(C)OC(=O)N1C[C@@H](F)C[C@H]1C(=O)O`, for which the Potency result was “inactive”. On to `O=C1OC(=O)c2cc([N+](=O)[O-])ccc21`, for which the Potency entry is “inactive”.

With `CC(=O)CCc1ccc(O)cc1`, the Potency result was “inactive”. As for `CC1=CCC2C(C1)C2(C)C` (stereo not given), the Potency result was “inactive”.

Take `C1=C\CC/C=C\CC/C=C\CC/1`: the Potency entry is “inactive”. With `C[C@H](O)C(=O)Nc1c(I)c(C(=O)NC(CO)CO)c(I)c(C(=O)NC(CO)CO)c1I` the entry was “inactive”; with `CCCCCCC(CCCCCCCCCCC(=O)OCC(COC(C)=O)OC(C)=O)OC(C)=O` (stereo not given), “inactive”. With `Cc1nccn1CC1CCc2c(c3ccccc3n2C)C1=O` (stereo not given) the entry was “inactive”; with `CCCCCCCCCCCCCCC`, “inactive”.

On to `CCN(CC)C(=O)c1ccc(O)c(OC)c1`, for which the Potency entry is “inactive”. As for `CCCCCCCCCCCCCCCCCC(=O)OCCCCCCCCCCCCCC(C)C`, the Potency result was “inactive”.
